In PubChem BioAssay AID624330 (Southern Research Specialized Biocontainment Screening …, 2012):
Among all 340,000 compounds or so, about 2,100 (0.62%) were called active.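 How the source made its calls: active means first-screen hits whose inhibition reached a set limit at any dose in the follow-up dose series; inconclusive means inhibition above the set first-screen limit but never retested; inactive means the rest.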 These entries were drawn from the full list. Potency and affinity values are given separately.

Each compound was assayed against Rac GTPase-activating protein 1 (Homo sapiens) (UniProt Q9H0H5) (assay: MgcRacGAP GTPase-activating activity inhibitors, confirmation, biochemical, ADP Hunter fluorescence, primary and confirmatory (AID 624330;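 further: fluorescence reports GDP produced by GAP-driven GTP hydrolysis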)). Settings: MgcRacGAP-stimulated Rac1 GTP hydrolysis, at 30 µM, stronger effect = higher value, GST-tagged Rac1 F28L mutant substrate.
Chain of Rac GTPase-activating protein 1 (Homo sapiens) (Q9H0H5 whole entry, looked up): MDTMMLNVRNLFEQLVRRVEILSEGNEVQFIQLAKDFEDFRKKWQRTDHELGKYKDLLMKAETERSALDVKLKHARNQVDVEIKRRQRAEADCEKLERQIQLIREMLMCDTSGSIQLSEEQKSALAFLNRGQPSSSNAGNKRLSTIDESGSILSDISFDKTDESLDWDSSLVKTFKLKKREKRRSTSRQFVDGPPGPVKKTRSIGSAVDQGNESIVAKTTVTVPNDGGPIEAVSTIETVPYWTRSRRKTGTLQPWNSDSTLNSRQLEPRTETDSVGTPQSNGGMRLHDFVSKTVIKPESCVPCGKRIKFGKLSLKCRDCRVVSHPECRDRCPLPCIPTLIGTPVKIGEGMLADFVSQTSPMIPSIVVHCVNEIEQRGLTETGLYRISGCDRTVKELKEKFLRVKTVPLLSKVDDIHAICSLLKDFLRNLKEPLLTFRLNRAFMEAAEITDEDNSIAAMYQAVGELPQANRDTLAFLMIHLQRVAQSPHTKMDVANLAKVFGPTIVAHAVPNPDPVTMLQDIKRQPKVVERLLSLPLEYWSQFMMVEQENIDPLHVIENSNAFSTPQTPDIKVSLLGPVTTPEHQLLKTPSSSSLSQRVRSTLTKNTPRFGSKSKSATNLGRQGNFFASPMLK

inhibition, inactive:
Cc1onc(-c2c(F)cccc2Cl)c1C(=O)NCc1cccs1 5.78%
COc1ccc(S(=O)(=O)N(C)CC(=O)NCCC2=CCCCC2)cc1 4.26%
O=c1[nH]c(/C=C\c2cccc(O)c2)nc(O)c1[N+](=O)[O-] 13.1%
O=[N+]([O-])c1ccc2oc(/C=C/c3ccc(O)cc3)nc2c1 13.2%
NS(=O)(=O)c1ccc(NC(=S)NNC(=O)c2ccc(Br)o2)cc1 4.44%
COc1ccc(Cl)cc1NC(=O)CN(C)CC(=O)Nc1ccc(Br)cc1 3.57%
O=C(NN1C(=O)/C(=C\c2cccnc2)SC1=S)c1ccco1 13.7%
CCOc1ccc(NC(=O)CSc2nnc(C3CC3)n2C)cc1S(=O)(=O)N1CCCCC1 8.28%
COc1ccc(OC)c(CN2CCN(C(=O)c3ccc(F)cc3)CC2)c1 25%
COc1ccccc1N1CCN(C(=O)c2ccncc2)CC1 -0.56%
COc1ccc(Br)cc1CN1CCN(C(=O)c2ccc(OC)c(OC)c2)CC1 21%
COc1ccccc1C(=O)N1CCN(C(=O)c2ccncc2)CC1 1.76%
CCCCOc1ccc(/C=C/C(=O)N(CC)CC(=O)Nc2ccc3c(c2)OCCO3)cc1OC 11.7%
C/C(Cn1nc([N+](=O)[O-])cc1C)=N\NC(=O)COc1ccc(Cl)cc1Cl 6.26%
Cc1ccccc1NC(=O)c1c(C)nn(-c2ccccc2)c1Cl 8.16%
O=C(CSc1ncccn1)NCC1CCCO1 (stereo not drawn) 4.06%
COc1cc(/C=N/Nc2nc3ccccc3[nH]c2=O)ccc1O 15.8%
COc1cc(/C=N\Nc2nc3ccccc3[nH]2)cc(OC)c1OC 29%
COc1ccc(O)c(/C=N/Nc2nc3ccccc3[nH]2)c1 1.94%
COc1cc(OC)c(OC)cc1/C=N/Nc1nc2ccccc2[nH]1 12.8%
COc1ccc(NC(=O)c2c(C)nn(Cc3ccccc3)c2Cl)cc1S(=O)(=O)N1CCOCC1 2.08%
Cc1ccc(S(=O)(=O)N2CCC(C(=O)OC(C)C(=O)N3CCOCC3)CC2)cc1 (stereo not drawn) 4.25%
CCc1ccc(NC(=O)c2n[nH]c(=O)c3ccccc23)cc1 2.23%
COc1ccc(N2CCN(C(=O)CCN3C(=O)C4C5C=CC(C5)C4C3=O)CC2)cc1 (stereo not drawn) 10.9%
CCn1cc(CNC(=O)C2CCC(=O)N(CCc3cccc(F)c3)C2)cn1 (stereo not drawn) 4.69%
CCCNC(=O)COC(=O)C1CCN(S(=O)(=O)c2ccc3c(c2)OCCO3)CC1 2.29%
COc1ccccc1CC(=O)NCC1CCCO1 (stereo not drawn) 14.3%
O=C(CCCC(=O)NCC1CCCO1)NCC1CCCO1 (stereo not drawn) 7.04%
O=C(CN1CCN(c2ccc(F)cc2)CC1)NCC1CCCO1 (stereo not drawn) 12.3%
O=C(CSCSCC(=O)NCC1CCCO1)NCC1CCCO1 (stereo not drawn) 9.35%
Cc1cccc(C(C)C)c1NC(=O)Cc1ccc(S(=O)(=O)N2CCOCC2)s1 6.93%
COCCC(=O)N1CCCC(CCC(=O)NCc2ccc(F)c(F)c2)C1 (stereo not drawn) 4.17%
COc1ccc2nc3cc([N+](=O)[O-])ccc3c(NNc3ccc([N+](=O)[O-])cc3)c2c1 1.37%
COc1cc2c(cc1OC)-c1cc(NC3CC3)nc(=O)n1CC2 3.36%
Cc1ccc(NC(=O)c2csc(-c3ccccc3)c2C)cc1 9.66%
CCOC(=O)c1c(C)[nH]c(C(=O)N2CCN(CC)CC2)c1C 2.01%
CCOC(=O)c1c(C)[nH]c(C(=O)CN2CCOCC2)c1C 2.51%
COC(=O)c1cc(OC)c(OC)cc1NC(=O)c1cc(OC)cc(OC)c1 -0.7%
CCOc1ccccc1N1CCN(Cc2ccco2)CC1 14.9%
CCOc1ccccc1N1CCN(C(=O)CC(C)(C)C)CC1 -0.74%
CCC(=O)c1cn(CC(=O)Nc2cc(C)ccc2C)c2ccccc12 13.6%
O=C(CNC(=O)c1ccc(Br)o1)NNC(=O)c1ccccc1O 6.63%
CCOc1cc(CNc2ccc3c(c2)OCCO3)cc(Br)c1OCC 30%
CCOc1cc(CNc2ccc(Br)cc2)cc(Br)c1OCC(=O)NC(C)(C)C -3.09%
CCOc1cc(C(=O)Nc2ccc(N3CCOCC3)cc2)cc(Br)c1OC 2.59%
CCOc1cc(CNc2ccccc2)cc(Br)c1OCC(=O)NC(C)(C)C 6.03%
CCOc1c(Cl)cc(CNc2ccc(N3CCCC3)cc2)cc1OC 36.9%
COc1cc(CNc2ccc(N3CCCC3)cc2)cc(Cl)c1OC 1.89%
CCOc1cc(CNc2ccc3c(c2)OCCO3)cc(Br)c1OC 23.8%
COc1cc(CC(=O)Nc2ccc(N3CCOCC3)cc2)cc(OC)c1OC 4.24%
COCCNC(=O)/C(C#N)=C/c1ccc(O)cc1 15.1%
CC(C)CCc1noc(CN2CCC(C(=O)N3CCOCC3)CC2)n1 7.77%
Cc1cccc(C2NS(=O)(=O)N=C2N)c1 (stereo not drawn) 4.81%
NC(=O)c1c(NC(=O)C2c3ccccc3Oc3ccccc32)sc2c1CCCCC2 10.9%
Oc1c(C=C2N=c3ccccc3=N2)sc(=S)n1-c1ccc2ccccc2c1 9.34%
O=C(CN(c1ccccc1)S(=O)(=O)c1ccccc1)Nc1ccc(F)cc1 -5.62%
Cc1ccc(NC(=O)c2ccccc2F)cc1S(=O)(=O)N1CCCCCC1 -2.21%
CCn1c(CSc2nc3ccccc3s2)nnc1SCC(=O)c1ccc(Cl)cc1 -0.25%
CCn1c(CSc2nc3ccccc3s2)nnc1SCC(=O)c1ccc(O)cc1O 6.52%
COc1ccccc1N(CC(=O)NCC1CCCO1)C(=O)CCC(=O)Nc1cc(C)on1 (stereo not drawn) 2.95%
COc1ccc(-c2noc(CN(C)Cc3ccccc3)n2)cc1 15.4%
O=C(CCSCc1ccccc1Cl)NC1CCCCC1 5.37%
Nc1ccc2c(O)cc(S(=O)(=O)O)cc2c1 19.4%
Nc1cccc2cc(S(=O)(=O)O)ccc12 20.9%
COc1ccccc1Nc1ccc(NS(=O)(=O)c2ccc(C(C)=O)cc2)cc1 23.2%
O=Nc1c(O)ccc2cc(S(=O)(=O)O)ccc12 13.3%
O=P(c1ccccc1)(c1ccccc1)c1cc(S(=O)(=O)O)ccc1O 5.95%
O=C(O)c1cc2cc(S(=O)(=O)O)ccc2cc1O 6.33%
Nc1cc(S(=O)(=O)O)cc2ccc(S(=O)(=O)O)cc12 6.2%
COc1ccccc1Nc1ccc(N)cc1 10.5%
CCc1ccccc1NC(=O)c1ccc(NCCc2ccccc2)c([N+](=O)[O-])c1 10.6%
C/C(=N\NC(=O)c1cccs1)C(C)(C)C -0.86%
O=C(Nc1cccc(F)c1)Nc1ccnn1C1CCN(C(=O)c2ccccn2)CC1 4.39%
CC1CCCCC1NC(=O)c1ccco1 (stereo not drawn) 0.81%
COc1cccc(Oc2ccc3nnc(C(F)(F)F)n3n2)c1 -1.34%
C[C@@H](O)CNC(=O)c1[nH]cnc1C(=O)Nc1cccc(Cl)c1 16.2%
Nc1ccccc1-c1n[nH]c(=S)s1 25.6%
CCN(c1ccc(OC)cc1)S(=O)(=O)c1nnc(NC(=O)C(C)C)s1 3.54%
O=C(O)c1ccccc1C(=O)c1ccc(-c2ccccc2)cc1 8.16%
CCN1CCN(c2ccc(S(=O)(=O)N3CCOCC3)cc2NC(=O)c2ccccc2SC)CC1 3.45%
CCC(=O)Nc1cc(-c2nn(C)c(=O)c3ccccc23)ccc1OC 5.48%
O=C(COc1ncnc2cc([N+](=O)[O-])ccc12)NCCc1ccc(Cl)cc1 -7.58%
Cc1ccc(NC(=O)c2cc(NC(=O)c3ccco3)ccc2N2CCOCC2)cc1Cl -19.1%
O=S(=O)(c1ccccc1)c1cc(O)ccc1O 6.16%
O=S(=O)(O)c1cccc2cccc(Nc3ccccc3)c12 13.4%
Nc1ccc(C(=O)Nc2ccc3c(O)cc(S(=O)(=O)O)cc3c2)cc1 14.1%
CC(=O)Nc1ccc2c(O)cc(S(=O)(=O)O)cc2c1 6.64%
Cc1ccc(S(=O)(=O)Nc2ccc(O)c(S(=O)(=O)c3ccc(C)cc3)c2)cc1 6.97%
Cc1cc(=O)oc2cc(Nc3ccccc3)ccc12 6.98%
CCCN(CCC)C(=O)C1CCCN(S(=O)(=O)c2ccc3c(c2)oc(=O)n3C)C1 (stereo not drawn) 7.01%
O=C(COC(=O)Cc1ccc(Br)cc1)NC1CC1 4.98%
O=C(COc1ccc(Cl)cc1)N(Cc1ccccc1)c1nc(-c2ccccc2)cs1 9.03%
O=c1n(-c2ccccc2)c(=O)n2n1CCCC2 -0.32%
CCCCN(CC)CCCNC(=O)CC1Oc2ccccc2NC1=O (stereo not drawn) 0.11%
CCOc1ccccc1C(C(=O)NC1CCCC1)N(Cc1ccco1)C(=O)CNC(=O)c1ccco1 (stereo not drawn) 5.39%
O=C(CN1c2ccccc2Sc2ccccc21)NNC(=S)Nc1ccc(Cl)cc1 15.4%
CCOC(=O)C(CO)(NC(C)=O)C(=O)OCC 3.77%
COc1ccccc1OCc1cc(C(=O)N2CC3C[C@@H]4CC2C[C@H](C3)C4)no1 3.59%
